PubChem BioAssay AID1159580 (chemical genetic matrix, 2015)
“And” between values parts separate entries of the source, which are not always exact repeats. Equal entries are not always repeated. The whole screen tested about 5,500 compounds, of which about 2,000 (36%) were called active. Not shown: some 18% with an inconclusive outcome. Rule as the data show it: active = normalized growth mostly below about 0.91 (no sharp cut-off); inconclusive = no clear call, values can overlap the other calls; inactive = mostly above about 0.92. This is one part of the list.

Assay: chemical genetic growth profiling, strain panel (AID 1159580);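 also: tested at 20 µM; growth read once vehicle control cultures reached saturation at 30 °C; 1 = growth at the plate median or of vehicle wells; lower values mean less growth of the strain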
Settings: growth OD

Measured: normalized growth

COc1ccc2[nH]cc(CCNC(C)=O)c2c1
inactive: S. cerevisiae deletion strains, locus YJR075W, strain HOC1, active compounds read low 1.07 | S. cerevisiae deletion strains, locus YKL009W, strain mrt4, active compounds read low 1.01 | S. cerevisiae deletion strains, locus YKL068W, active compounds read low 1.01 | S. cerevisiae deletion strains, locus YKL085W, strain MDH1 (second series), active compounds read low 1.01 | S. cerevisiae deletion strains, locus YKL085W, strain MDH1, active compounds read low 1.01 | S. cerevisiae deletion strains, locus YKL160W, strain elf1, active compounds read low 0.979 | S. cerevisiae deletion strains, locus YKL190W, strain CNB1, active compounds read low 1 | S. cerevisiae deletion strains, locus YKR001C, strain vps1, active compounds read low 1.03 | S. cerevisiae deletion strains, locus YKR026C, strain gcn3, active compounds read low 0.97 | S. cerevisiae deletion strains, locus YKR091W, strain srl3, active compounds read low 0.969 | S. cerevisiae deletion strains, locus YLL001W, strain dnm1, active compounds read low 0.971 | S. cerevisiae deletion strains, locus YLL026W, active compounds read low 0.979 | S. cerevisiae deletion strains, locus YLL041C, strain sdh2, active compounds read low 0.977 | S. cerevisiae deletion strains, locus YLR027C, strain aat2, active compounds read low 0.975 | S. cerevisiae deletion strains, locus YLR039C, strain RIC1, active compounds read low 1.04 | S. cerevisiae deletion strains, locus YLR058C, strain SHM2, active compounds read low 1.01 | S. cerevisiae deletion strains, locus YLR102C, strain apc9, active compounds read low 1.03 | S. cerevisiae deletion strains, locus YLR113W, strain HOG1, active compounds read low 1 | S. cerevisiae deletion strains, locus YLR221C, strain rsa3, active compounds read low 0.969 | S. cerevisiae deletion strains, locus YLR258W, strain gsy2, active compounds read low 0.973 | S. cerevisiae deletion strains, locus YLR262C, strain YPT6 (second series), active compounds read low 0.987 | S. cerevisiae deletion strains, locus YLR262C, strain YPT6, active compounds read low 1.02 | S. cerevisiae deletion strains, locus YLR268W, strain sec22, active compounds read low 1.03 | S. cerevisiae deletion strains, locus YLR320W, strain mms22, active compounds read low 0.955 | S. cerevisiae deletion strains, locus YLR330W, strain CHS5, active compounds read low 1.01 | S. cerevisiae deletion strains, locus YLR342W, strain FKS1 (second series), active compounds read low 1.01 | S. cerevisiae deletion strains, locus YLR342W, strain FKS1, active compounds read low 0.983 | S. cerevisiae deletion strains, locus YLR357W, strain rsc2, active compounds read low 0.93 | S. cerevisiae deletion strains, locus YLR370C, strain arc18, active compounds read low 0.974 | S. cerevisiae deletion strains, locus YLR371W, strain rom2, active compounds read low 1.02 | S. cerevisiae deletion strains, locus YLR384C, strain iki3, active compounds read low 0.951 | S. cerevisiae deletion strains, locus YLR418C, strain cdc73, active compounds read low 1.05 | S. cerevisiae deletion strains, locus YML016C, strain PPZ1, active compounds read low 1.01 | S. cerevisiae deletion strains, locus YML032C, strain rad52, active compounds read low 1.03 | S. cerevisiae deletion strains, locus YML120C, strain ndi1, active compounds read low 0.982 | S. cerevisiae deletion strains, locus YML124C, strain tub3, active compounds read low 1.02 | S. cerevisiae deletion strains, locus YMR058W, strain fet3, active compounds read low 0.974 | S. cerevisiae deletion strains, locus YMR078C, strain ctf18, active compounds read low 1.03 | S. cerevisiae deletion strains, locus YMR125W, strain sto1, active compounds read low 0.956 | S. cerevisiae deletion strains, locus YMR129W, active compounds read low 0.977 | S. cerevisiae deletion strains, locus YMR205C, strain PFK2, active compounds read low 0.979 | S. cerevisiae deletion strains, locus YMR223W, strain ubp8, active compounds read low 1.03 | S. cerevisiae deletion strains, locus YMR231W, strain pep5, active compounds read low 0.957 | S. cerevisiae deletion strains, locus YMR263W, strain SAP30, active compounds read low 1.01 | S. cerevisiae deletion strains, locus YMR307W, strain GAS1, active compounds read low 1.05 and 0.978 | S. cerevisiae deletion strains, locus YNL067W, strain RPL9B, active compounds read low 1.01 | S. cerevisiae deletion strains, locus YNL071W, strain lat1, active compounds read low 0.975 | S. cerevisiae deletion strains, locus YNL128W, strain TEP1, active compounds read low 1.02 | S. cerevisiae deletion strains, locus YNL153C, strain GIM3, active compounds read low 1.01 | S. cerevisiae deletion strains, locus YNL175C, strain NOP13, active compounds read low 1.02 | S. cerevisiae deletion strains, locus YNL183C, strain NPR1, active compounds read low 0.942 | S. cerevisiae deletion strains, locus YNL197C, strain WHI3, active compounds read low 1.01 | S. cerevisiae deletion strains, locus YNL209W, strain ssb2, active compounds read low 0.971 | S. cerevisiae deletion strains, locus YNL224C, strain SQS1, active compounds read low 1 | S. cerevisiae deletion strains, locus YNL233W, strain BNI4, active compounds read low 1.02 | S. cerevisiae deletion strains, locus YNL248C, strain rpa49, active compounds read low 0.968 | S. cerevisiae deletion strains, locus YNL250W, strain rad50, active compounds read low 1.04 | S. cerevisiae deletion strains, locus YNL271C, strain bni1, active compounds read low 1.05 | S. cerevisiae deletion strains, locus YNL298W, strain CLA4, active compounds read low 1.03 | S. cerevisiae deletion strains, locus YNL307C, strain MCK1, active compounds read low 1.04 | S. cerevisiae deletion strains, locus YNL322C, strain KRE1 (second series), active compounds read low 0.968 | S. cerevisiae deletion strains, locus YNL322C, strain KRE1, active compounds read low 1 | S. cerevisiae deletion strains, locus YNR049C, strain mso1, active compounds read low 0.972 | S. cerevisiae deletion strains, locus YNR052C, strain pop2, active compounds read low 1.03 | S. cerevisiae deletion strains, locus YOL006C, strain TOP1, active compounds read low 1.07 | S. cerevisiae deletion strains, locus YOL012C, strain htz1 1.19 | S. cerevisiae deletion strains, locus YOL147C, strain pex11, active compounds read low 1.02 | S. cerevisiae deletion strains, locus YOR001W, strain rrp6, active compounds read low 0.988 | S. cerevisiae deletion strains, locus YOR061W, strain CKA2, active compounds read low 1.01 | S. cerevisiae deletion strains, locus YOR069W, strain VPS5, active compounds read low 0.997 | S. cerevisiae deletion strains, locus YOR070C, strain gyp1, active compounds read low 0.988 | S. cerevisiae deletion strains, locus YOR080W, strain dia2, active compounds read low 0.972 | S. cerevisiae deletion strains, locus YOR083W, strain WHI5 (second series), active compounds read low 1.01 | S. cerevisiae deletion strains, locus YOR083W, strain WHI5, active compounds read low 0.98 | S. cerevisiae deletion strains, locus YOR106W, strain vam3, active compounds read low 0.982 | S. cerevisiae deletion strains, locus YOR136W, strain idh2, active compounds read low 1.04 | S. cerevisiae deletion strains, locus YOR144C, strain elg1, active compounds read low 1.02 | S. cerevisiae deletion strains, locus YOR184W, strain ser1, active compounds read low 1.04 | S. cerevisiae deletion strains, locus YOR231W, strain MKK1, active compounds read low 1.02 | S. cerevisiae deletion strains, locus YOR265W, strain rbl2, active compounds read low 0.984 | S. cerevisiae deletion strains, locus YOR270C, strain vph1, active compounds read low 0.966 | S. cerevisiae deletion strains, locus YOR290C, strain snf2, active compounds read low 0.972 | S. cerevisiae deletion strains, locus YOR316C, strain cot1, active compounds read low 1.03 | S. cerevisiae deletion strains, locus YPL051W, strain arl3, active compounds read low 0.967 | S. cerevisiae deletion strains, locus YPL055C, strain LGE1, active compounds read low 1.04 | S. cerevisiae deletion strains, locus YPL078C, strain atp4, active compounds read low 0.977 | S. cerevisiae deletion strains, locus YPL106C, strain sse1, active compounds read low 0.978 | S. cerevisiae deletion strains, locus YPL240C, strain hsp82, active compounds read low 0.977 | S. cerevisiae deletion strains, locus YPL241C, strain CIN2, active compounds read low 1 | S. cerevisiae deletion strains, locus YPL256C, strain CLN2, active compounds read low 1.01 | S. cerevisiae deletion strains, locus YPR119W, strain clb2, active compounds read low 1.02 | S. cerevisiae deletion strains, locus YPR141C, strain kar3, active compounds read low 1.03 | S. cerevisiae deletion strains, locus YPR163C, strain tif3, active compounds read low 1.02 | S. cerevisiae deletion strains, locus YPR167C, strain met16, active compounds read low 1.03 | S. cerevisiae deletion strains, strain wtn01, active compounds read low 1.02 | S. cerevisiae strains, strain wild type, active compounds read low 1.01
